Data published in PubChem BioAssay AID1159580 (chemical genetic matrix, 2015).
Values joined by “and” are separate entries in the source; they are usually repeats but may differ in a detail not shown here. Equal entries are not always repeated. Screen size: about 5,500 compounds; about 2,000 (36%) were called active. About 18% were inconclusive and are not listed. Cut-off read from the data, not from the text of the source: active = normalized growth mostly below about 0.91 (no sharp cut-off); inconclusive = no clear call, values can overlap the other calls; inactive = mostly above about 0.92. The list shows a part of the results.

Assay: chemical genetic growth profiling, strain panel (AID 1159580);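 note: tested at 20 µM; growth read once vehicle control cultures reached saturation at 30 °C; 1 = growth at the plate median or of vehicle wells; lower values mean less growth of the strain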
Details: S. cerevisiae deletion strains, growth OD

Measured: normalized growth

CCOC(=O)c1c(C)cc(OC)cc1O
inactive: locus YAL013W, strain DEP1, active compounds read low 1 | locus YAL021C, strain ccr4, active compounds read low 1.02 | locus YAL026C, strain drs2, active compounds read low 0.977 | locus YAL030W, strain snc1, active compounds read low 0.962 | locus YBL061C, strain skt5, active compounds read low 0.981 | locus YBR009C, strain hhf1, active compounds read low 0.962 | locus YBR021W, strain FUR4, active compounds read low 0.971 | locus YBR023C, strain chs3, active compounds read low 0.97 | locus YBR171W, strain sec66, active compounds read low 0.934 | locus YBR229C, strain ROT2, active compounds read low 1 | locus YBR231C, strain swc5, active compounds read low 0.987 | locus YBR279W, strain paf1, active compounds read low 0.993 | locus YCL011C, strain gbp2, active compounds read low 0.975 | locus YCL016C, strain dcc1, active compounds read low 0.971 | locus YCL029C, strain bik1, active compounds read low 0.949 | locus YCL061C, strain MRC1, active compounds read low 0.972 | locus YCL069W, strain vba3, active compounds read low 0.969 | locus YCR088W, strain abp1, active compounds read low 0.953 | locus YDL005C, strain med2, active compounds read low 1.01 | locus YDL035C, strain GPR1, active compounds read low 0.983 | locus YDL040C, strain nat1, active compounds read low 0.959 | locus YDL074C, strain BRE1, active compounds read low 0.955 | locus YDL101C, strain DUN1, active compounds read low 1.01 | locus YDL134C, strain PPH21, active compounds read low 0.996 | locus YDL185W, strain tfp1, active compounds read low 0.984 | locus YDL192W, strain arf1, active compounds read low 0.942 | locus YDR001C, strain nth1, active compounds read low 0.96 | locus YDR069C, strain doa4, active compounds read low 0.999 | locus YDR150W, strain NUM1, active compounds read low 1.01 | locus YDR159W, strain sac3, active compounds read low 0.926 | locus YDR162C, strain NBP2, active compounds read low 1.01 | locus YDR195W, strain ref2 1.1 | locus YDR297W, strain sur2, active compounds read low 0.975 | locus YDR334W, strain swr1, active compounds read low 0.979 | locus YDR335W, strain msn5, active compounds read low 0.991 | locus YDR388W, active compounds read low 0.958 | locus YEL003W, strain gim4, active compounds read low 0.964 | locus YEL037C, strain rad23, active compounds read low 0.978 | locus YEL061C, strain CIN8 (second series), active compounds read low 0.962 | locus YEL061C, strain CIN8, active compounds read low 0.989 | locus YER015W, strain faa2, active compounds read low 0.991 | locus YER016W, strain bim1, active compounds read low 0.975 | locus YER111C, strain swi4, active compounds read low 0.985 | locus YER155C, strain BEM2, active compounds read low 0.985 | locus YER167W, strain BCK2, active compounds read low 0.935 | locus YFR010W, strain ubp6, active compounds read low 0.99 | locus YGL078C, strain dbp3, active compounds read low 0.963 | locus YGL086W, strain mad1, active compounds read low 0.943 | locus YGL167C, strain pmr1, active compounds read low 0.973 | locus YGL173C, strain kem1, active compounds read low 0.985 | locus YGL227W, strain vid30, active compounds read low 0.963 | locus YGL240W, strain doc1, active compounds read low 0.903 | locus YGL248W, strain PDE1, active compounds read low 1 | locus YGL253W, strain hxk2, active compounds read low 0.994 | locus YGR078C, strain PAC10, active compounds read low 0.965 | locus YGR135W, strain pre9, active compounds read low 0.912 | locus YGR229C, strain SMI1, active compounds read low 0.972 | locus YGR252W, strain gcn5, active compounds read low 0.918 | locus YHR013C, strain ard1, active compounds read low 0.969 | locus YHR027C, strain rpn1, active compounds read low 0.988 | locus YHR030C, strain SLT2, active compounds read low 0.983 and 0.948 | locus YHR079C, strain IRE1, active compounds read low 0.956 | locus YHR094C, strain hxt1, active compounds read low 0.946 | locus YHR129C, strain ARP1, active compounds read low 0.983 | locus YHR142W, strain chs7, active compounds read low 0.918 | locus YHR200W, strain rpn10, active compounds read low 0.926 | locus YIL066C, strain RNR3, active compounds read low 1 | locus YIL073C, strain SPO22, active compounds read low 0.891 | locus YIR030C, strain dcg1, active compounds read low 0.94 | locus YJL092W, strain hpr5, active compounds read low 0.96 | locus YJL095W, strain BCK1 (second series), active compounds read low 0.976 | locus YJL095W, strain BCK1, active compounds read low 0.951 and 0.943 | locus YJL115W, strain asf1, active compounds read low 0.981 | locus YJL129C, strain trk1, active compounds read low 0.933 | locus YJL134W, strain LCB3, active compounds read low 0.988 | locus YJL154C, strain vps35, active compounds read low 0.97 | locus YJL166W, strain qcr8, active compounds read low 0.97 | locus YJL168C, strain set2, active compounds read low 0.959 | locus YJL187C, strain SWE1 (second series), active compounds read low 1 | locus YJL187C, strain SWE1, active compounds read low 0.979 | locus YJR043C, strain POL32, active compounds read low 0.921 | locus YJR066W, strain TOR1, active compounds read low 0.9
active: locus YDR101C, strain arx1, active compounds read low 0.917 | locus YDR137W, strain rgp1, active compounds read low 0.784 | locus YDR318W, strain mcm21, active compounds read low 0.902 | locus YDR392W, strain spt3, active compounds read low 0.724 | locus YDR502C, strain sam2, active compounds read low 0.921 | locus YER110C, active compounds read low 0.899 | locus YER155C, strain BEM2 (second series), active compounds read low 0.609 | locus YHR079C, strain IRE1 (second series), active compounds read low 0.912 | locus YIL125W, strain kgd1, active compounds read low 0.929 | locus YJL164C, strain tpk1, active compounds read low 0.911
